Molecules are shown by their SMILES.

In assay [1] the test system is Human papillomavirus type 1a protein E7 (residues 44-93). As to the kind of experiment: HPV1a E7 fragment binders on microarrays, primary screen, biochemical, small-molecule microarray, residues 44-93, 635 nm fluorescence (AID 1108).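 Note: E7 fragment applied at 1 µg/mL in TBST for 1 h at 4 C; score combines spot fluorescence with its signal to noise ratio.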 The note with it: small-molecule microarray binding, fluorescence 635 nm; higher = more signal.
Assay [2] can be described thus: modulators of HCV replicon luciferase signal, primary screen, HCV replication inhibitor project, Huh7 cells, luciferase reporter (AID 1109).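 Note: huh7 hepatoma cells harbouring a luciferase neomycin HCV replicon reporter; luciferase luminescence as measure of HCV replicon replication; test concentration not given here.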 Particulars: 48 h, higher = more signal.
The target in assay [3] is Left-right determination factor 2 (Homo sapiens) (UniProt O00292). As to the kind of experiment: LEFTY2 binders on small-molecule microarrays, primary screen, biochemical, small-molecule microarray, 635 nm fluorescence scan (AID 1110). The note with it: LEFTY2 binding, higher = more signal.
Sequence of Left-right determination factor 2 (Homo sapiens) (O00292 whole entry, looked up): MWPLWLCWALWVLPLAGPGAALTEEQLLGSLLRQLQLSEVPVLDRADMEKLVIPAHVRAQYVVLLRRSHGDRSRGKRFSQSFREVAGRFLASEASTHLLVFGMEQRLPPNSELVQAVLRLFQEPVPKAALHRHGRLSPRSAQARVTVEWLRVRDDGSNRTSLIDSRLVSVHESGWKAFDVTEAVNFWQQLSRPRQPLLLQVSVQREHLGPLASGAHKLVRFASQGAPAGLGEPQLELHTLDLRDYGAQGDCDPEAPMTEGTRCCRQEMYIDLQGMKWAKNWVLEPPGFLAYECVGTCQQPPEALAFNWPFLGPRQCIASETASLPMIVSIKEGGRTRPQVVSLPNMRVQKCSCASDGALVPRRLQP
Assay [4] deals with Calmodulin-1 (Homo sapiens) (UniProt P0DP23). As to the kind of experiment: CALM1 binders on microarrays, EGTA buffer, profiling panel, biochemical, small-molecule microarray, Cy5-labelled CALM1 (AID 1111).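 Note: labelled calmodulin applied in Tris saline Tween buffer holding calcium plus EGTA and DTT.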 Particulars: Cy5-CALM1 binding fluorescence, higher = more signal.
The target is the same in assay [5]. Kind of assay: calcium-bound CALM1 binders on microarrays, profiling panel, artefact control for SMM control-protein annotation, biochemical, small-molecule microarray, Cy5-labelled CALM1, plus calcium (AID 1112).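 Note: score merges spot fluorescence with signal to noise from triplicate slides.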 Particulars: Cy5-CALM1 binding fluorescence, higher = more signal.
Assay [6] can be described thus: small-molecule microarray binders of probe aWnt5a, primary screen, biochemical, biotinylated probe, 635/667 nm fluorescence (AID 1113).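 Note: score merges 667 nm fluorescence intensity with signal-to-noise per printed feature.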 The note with it: higher = more signal.
A short description of assay [7]: small-molecule microarray binders of probe aShh, primary screen, biochemical, biotinylated probe, 635/667 nm fluorescence (AID 1114).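 Note: probe is biotin-labelled aShh protein from a stem cell growth factor screen; measures binding of labelled protein to compounds printed on the slide; score merges feature fluorescence at 667 nm with signal-to-noise.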 The note with it: higher = more signal.
Assay [8] in a line: small-molecule microarray binders of probe aNog, primary screen, biochemical, biotinylated probe, 635/667 nm fluorescence (AID 1115).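 Note: probe is biotinylated aNog protein used at 0.15 µg/mL for 1 h at 4 C; z-score combines 667 nm fluorescence of each spot with its signal to noise.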 Particulars: higher = more signal.
The target of assay [9] is Torsin-1A-interacting protein 1 (Homo sapiens) (UniProt Q5JTV8). Kind of assay: LAP1 binders from COS7 cell lysate, primary screen, small-molecule microarray, 635/667 nm fluorescence (AID 1116). The note with it: COS7-hLAP1 lysate binding, 635 nm fluorescence, higher = more signal.
Sequence of Torsin-1A-interacting protein 1 (Homo sapiens) (Q5JTV8 whole entry, looked up): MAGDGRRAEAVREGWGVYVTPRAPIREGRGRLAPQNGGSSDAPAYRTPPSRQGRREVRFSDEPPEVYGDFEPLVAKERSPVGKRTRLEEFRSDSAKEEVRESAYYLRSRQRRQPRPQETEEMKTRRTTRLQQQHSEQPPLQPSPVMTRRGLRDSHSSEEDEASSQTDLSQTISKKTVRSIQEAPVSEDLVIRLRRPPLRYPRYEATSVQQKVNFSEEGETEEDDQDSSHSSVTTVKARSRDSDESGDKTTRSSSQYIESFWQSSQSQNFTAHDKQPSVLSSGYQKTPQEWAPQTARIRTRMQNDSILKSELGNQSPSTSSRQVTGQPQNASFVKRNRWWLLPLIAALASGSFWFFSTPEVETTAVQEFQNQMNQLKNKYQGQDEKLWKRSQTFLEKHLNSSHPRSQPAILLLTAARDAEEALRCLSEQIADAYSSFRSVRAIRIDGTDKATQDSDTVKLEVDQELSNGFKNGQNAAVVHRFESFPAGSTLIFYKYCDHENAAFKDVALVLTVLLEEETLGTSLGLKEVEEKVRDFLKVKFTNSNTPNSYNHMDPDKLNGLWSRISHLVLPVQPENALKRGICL
Assay [10] has as its target Alpha-bungarotoxin (Bungarus multicinctus) (UniProt P60615). As to the kind of experiment: alpha-bungarotoxin binders on microarray, profiling panel, artefact control for SMM control protein annotation, biochemical, small-molecule microarray, Alexa647 label, 635/667 nm fluorescence (AID 1117). The note with it: alpha-BTX-A647 binding fluorescence, higher = more signal.

Sequence of Alpha-bungarotoxin (Bungarus multicinctus) (P60615 whole entry, looked up): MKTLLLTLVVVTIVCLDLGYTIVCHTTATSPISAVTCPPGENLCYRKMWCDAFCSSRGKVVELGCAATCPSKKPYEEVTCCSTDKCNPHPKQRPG

On to `CCOC(=O)C[C@H]1[C@H](OC(=O)c2cc3ccccc3oc2=O)[C@@H](NC(=O)CC(C)C)c2cc(OCCCO)ccc2N1C(=O)c1ccc2ccccc2n1`, for which the composite z-score in assay [1] is 1.05; in assay [3], 0.643; in assay [4], -0.134; in [5] it was -0.35; in [6], -0.152; in assay [7], -0.154. Moreover, the composite z-score in assay [8] was -0.143; in assay [9] it was 0.0785; in [10], 0.643. Besides, the z-score in [2] was -0.359.

Turning to `CCOC(=O)C[C@H]1[C@H](OC(=O)c2cc3ccccc3oc2=O)[C@@H](NC(=O)c2ccccc2)c2cc(OCCCO)ccc2N1C(=O)c1ccccc1`, the composite z-score was 0.119 in [1]; 0.535 in [3]; -0.0848 in assay [4]; -0.782 in assay [5]; -0.0718 in assay [6]; 0.0121 in assay [7]. The composite z-score was -0.108 in assay [8], 0.203 in assay [9] and 0.139 in [10]. Moreover, the z-score in assay [2] was -0.148.

Consider `C[N+](C)(C)CCCCCCNC(=O)[C@@H]1C[C@@H]2C(=O)N3CCC[C@H]3C(=O)N2[C@@H]1c1ccc(O)cc1`, for which the composite z-score in assay [1] was 0.279; in assay [3], 0.994; in assay [4], -0.31; in assay [5] it was -0.887; in assay [6], -0.0239; in [7], -0.138. Also, the results for the composite z-score in assay [8], in assay [9] and in assay [10] were -0.29, 0.531 and 0.341, respectively. Besides, the z-score in assay [2] was determined as 0.501.

`Cc1ccc(N2C(=O)c3ccccc3[C@@H](C(=O)NCCCN(C)C)[C@@H]2c2ccc(CO)cc2)nc1`: the composite z-score in [1] was -0.48; in assay [3], -0.14; in assay [4], -0.571; in assay [5], -0.382; in assay [6], -0.22; in [7], -0.452. Besides, the composite z-score is -0.577 in assay [8], 1.29 in [9] and 0.14 in [10]. For the same compound, the z-score in [2] stood at 0.234.

`Cc1cc(C)c(C(O)C2C=CC3C(=O)N(c4ccccc4)C(=O)C3N2Nc2ccccc2F)c(C)c1` (stereo not given): the composite z-score in assay [1] is 0.0453; in assay [3], -0.636; in [4], 0.139; in assay [5] it was -0.0086; in assay [6] it was 0.184; in [7], 0.282. Further, the composite z-score in assay [8] stood at 1.32; in [9], 0.563; in [10], 0.505. The compound further gave a z-score in assay [2] of 0.937.

As to `C=CCC(OC(C)=O)[C@@H]1[C@@H](N(Cc2ccc(-c3cccc(C(F)(F)F)c3)o2)C(=O)c2ccc(-c3ccccc3)cc2)c2cc(OCCCO)ccc2N1C(=O)Cc1ccc2ccccc2c1` (stereo not given in full), the composite z-score in assay [1] was -0.267; in [3], -0.458; in [4], -0.248; in [5] it was 0.277; in assay [6], -0.0981; in [7], 0.0204. Further, the results for the composite z-score in [8], in assay [9] and in [10] were -0.144, -0.115 and -0.153, respectively. In assay [2], the z-score was -1.09.

For the compound `O=C(O)[C@@H]1C[C@@H]2C(=O)N3CCC[C@H]3C(=O)N2[C@@H]1c1ccc(O)cc1`, the composite z-score in [1] was 1.05; in [3] it was 0.48; in assay [4], 0.271; in assay [5] it was 0.204; in assay [6], -0.0701; in assay [7], -0.0289. The composite z-score was -0.226 in assay [8], 0.343 in assay [9] and 0.964 in assay [10]. The same compound returned a z-score in assay [2] of 3.97.

Take `Cc1ccc(F)cc1S(=O)(=O)N[C@@H]1CCN(Cc2ccc(Br)cc2)C1`: the composite z-score in [1] is -1.51; in assay [3], 0.681; in assay [4], -1.03; in assay [5] it was -0.806; in assay [6], -0.126; in assay [7], -0.214. The composite z-score in assay [8] was -0.252; in [9], 0.418; in assay [10], 0.322. For the same compound, the z-score in assay [2] was -1.5.

Regarding `CCN(CC)c1ccc(N2CC=CC34O[C@@H]5/C=C\CCCOC(=O)C5[C@H]3C(=O)N(C(C)CO)[C@@H]4C2=O)cc1` (stereo not given in full), the composite z-score is -0.0836 in assay [1]; -0.469 in assay [3]; -0.479 in [4]; -0.619 in [5]; -0.0405 in assay [6]; 0.297 in assay [7]. For the same compound, the composite z-score in assay [8] is 0.0073; in assay [9], -0.421; in [10], 1.04. For the same compound, in assay [2], the z-score was -0.261.

For `CC#CCO[Si](C#Cc1ccccc1)(C(C)C)C(C)C`, the composite z-score in assay [1] is -2.07; in assay [3], -0.0764; in assay [4], -0.0874; in assay [5], 0.877; in [6], -0.224; in [7], -0.0769. The figures for the composite z-score in [8], in assay [9] and in [10] were -0.281, -0.785 and -1.53, respectively. For the same compound, in assay [2], the z-score was 0.046.

With `CCCC#C[Si](O[C@H](CC)c1cn([C@H](C)c2ccccc2)nn1)(C(C)C)C(C)C`, the composite z-score in assay [1] was 0.691; in [3], 0.3; in assay [4], -0.155; in assay [5], -0.157; in assay [6] it was -0.124; in assay [7], 0.275. Besides, the values for the composite z-score in [8], in [9] and in assay [10] were 0.341, 1.54 and 0.709, respectively. Further, the z-score in assay [2] is -0.133.
